From PubChem BioAssay come the findings set out here.

Assay [1] can be described thus: HepG2 liver cancer cell viability effects, profiling panel, resazurin fluorescence, 24 h, PK04 Diversity Set (AID 1172). Further: test concentration not given here. Conditions: higher = more signal.
A short description of assay [2]: basal S. cerevisiae growth modulation, no modifier, primary screen, OD600, strain BY4716, 24 h, basal condition (AID 1173). Conditions: OD600, 24 h, higher = more signal, called active from +8 up or from −8 down.
Assay [3] in a line: MM1S myeloma cell viability, profiling panel, resazurin fluorescence, basal, 24 h, PK04 Diversity Set (AID 1174). Further: test concentration not given here. The settings on record: higher = more signal, called active from +8 up or from −8 down. (Resazurin is reduced to fluorescent resorufin, in cell work by metabolically active cells.)
In assay [4] the target is Dihydroorotate dehydrogenase (quinone), mitochondrial (Plasmodium falciparum (isolate 3D7)) (UniProt Q08210). Nature of the assay: PfDHODH enzyme inhibitors, primary screen, biochemical, C-terminal His tag, absorbance 600 nm (AID 1175).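 Further: recombinant parasite enzyme with a five histidine tag at its C terminus; test concentration not given here.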 Conditions: DCIP absorbance 600 nm, higher = more signal, called active from +8 up or from −8 down.
Dihydroorotate dehydrogenase (quinone), mitochondrial (Plasmodium falciparum (isolate 3D7)), sequence (Q08210 whole entry, looked up): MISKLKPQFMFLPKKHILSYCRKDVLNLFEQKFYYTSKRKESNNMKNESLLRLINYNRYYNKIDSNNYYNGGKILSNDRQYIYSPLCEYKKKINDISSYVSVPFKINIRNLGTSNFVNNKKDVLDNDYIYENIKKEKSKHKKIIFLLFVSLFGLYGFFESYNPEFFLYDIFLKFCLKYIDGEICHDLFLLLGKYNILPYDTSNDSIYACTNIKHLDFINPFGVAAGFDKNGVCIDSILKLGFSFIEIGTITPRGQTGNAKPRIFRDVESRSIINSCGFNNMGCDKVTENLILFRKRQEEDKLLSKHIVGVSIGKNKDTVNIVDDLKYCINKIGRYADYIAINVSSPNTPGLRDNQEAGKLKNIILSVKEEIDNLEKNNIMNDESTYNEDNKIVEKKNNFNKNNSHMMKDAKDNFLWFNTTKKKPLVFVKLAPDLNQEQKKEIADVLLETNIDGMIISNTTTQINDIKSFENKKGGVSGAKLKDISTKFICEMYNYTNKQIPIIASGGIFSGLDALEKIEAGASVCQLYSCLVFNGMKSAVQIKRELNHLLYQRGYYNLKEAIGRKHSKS
Assay [5] in a line: P. aeruginosa biofilm formation inhibitors, primary screen, strain PAO1, LB-PBS medium, absorbance 600 nm (AID 1176). Further: test concentration not given here. Conditions: P. aeruginosa PAO1 growth/biofilm, A600, 12 h; higher = more signal.
Assay [6] can be described thus: S. cerevisiae RM11-1a growth modifiers, primary screen, strain RM11-1a, OD600, basal, 24 h (AID 1177).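 Further: cultures grown under basal conditions with no added stressor; test concentration not given here.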 Conditions: OD600, 24 h, higher = more signal, called active from +8 up or from −8 down.
Assay [7] is described as follows: E. coli acrAB mutant growth effects, primary screen, E. coli filamentation inducers, strain DRC39, OD650, 24 h (AID 1178).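 Further: growth measured as culture turbidity by optical density at 650 nm; test concentration not given here.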 The settings on record: higher = more signal, called active from +8 up or from −8 down.
Assay [8] is described as follows: E. coli acrAB mutant growth effects, primary screen, E. coli filamentation inducers, strain DRC39, OD650, 48 h (AID 1179).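 Further: screen aims at cell division blockers that make cells filament.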 The settings on record: E. coli DRC39 delta-acrAB growth, higher = more signal, called active from +8 up or from −8 down.
Assay [9] in a line: RPMI8226 myeloma cell viability, profiling panel, resazurin fluorescence, basal, 24 h, PK04 Diversity Set (AID 1180).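 Further: RPMI8826 multiple myeloma cell line at 5000 cells per well; test concentration not given here.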 Conditions: higher = more signal.
The target in assay [10] is E3 ubiquitin-protein ligase XIAP (Homo sapiens) (UniProt P98170). Nature of the assay: XIAP binders, primary screen, biophysical, small-molecule microarray, fluorescence 635 nm (AID 1181).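 Further: score merges 667 nm emission and signal to noise over triplicate slides.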 Conditions: small-molecule microarray binding, higher = more signal.
E3 ubiquitin-protein ligase XIAP (Homo sapiens), sequence (P98170 whole entry, looked up): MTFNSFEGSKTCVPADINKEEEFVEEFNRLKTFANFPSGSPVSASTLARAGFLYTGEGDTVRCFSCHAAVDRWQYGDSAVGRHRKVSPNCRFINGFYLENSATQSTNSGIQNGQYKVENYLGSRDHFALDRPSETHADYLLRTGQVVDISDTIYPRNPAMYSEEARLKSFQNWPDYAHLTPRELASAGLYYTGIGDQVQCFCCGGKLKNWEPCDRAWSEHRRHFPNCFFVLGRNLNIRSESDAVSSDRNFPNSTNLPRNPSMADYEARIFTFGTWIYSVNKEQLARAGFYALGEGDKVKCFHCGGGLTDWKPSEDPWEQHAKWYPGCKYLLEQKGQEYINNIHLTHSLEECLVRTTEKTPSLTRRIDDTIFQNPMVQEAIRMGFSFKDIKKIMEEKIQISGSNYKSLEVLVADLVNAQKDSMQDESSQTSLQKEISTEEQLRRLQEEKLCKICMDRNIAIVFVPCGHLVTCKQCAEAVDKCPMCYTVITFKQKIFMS

SMILES strings stand for the structures. The source made the active and inactive calls. Unless noted, how the calls were made is not given here.

Consider `CC(=O)Nc1cc(Br)ccc1C(=O)NCc1ccccc1`, for which the z-score in assay [1] was 0.184; in assay [2], -8.91 (active); in [3] it was -0.292 (inactive); in assay [5], -0.131 (inactive); in [6], -0.294 (inactive); in [7], 0.0344 (inactive). The z-score in assay [8] is -0.785 (inactive); in [9], -0.108. In addition, the values for the composite z-score in assay [4] and in assay [10] were 0.663 (inactive) and -0.157, respectively.
On to `CCOc1ccc(N2C(=O)CSC2c2cccc([N+](=O)[O-])c2)cc1` (stereo not given), for which the z-score was 0.296 in [1]; 0.269 (inactive) in [2]; -0.0959 (inactive) in assay [3]; -0.0902 (inactive) in assay [5]; 0.791 (inactive) in assay [6]; 0.754 (inactive) in assay [7]. The z-score in [8] was 0.908 (inactive); in assay [9], -0.0239. Further, the composite z-score in [4] is -0.274 (inactive); in assay [10], -0.183.
On to `CC1CC/C=C\[C@H]2OC34C=CCN(c5ccc6ccccc6c5)C(=O)[C@H]3N(CCO)C(=O)[C@@H]4C2C(=O)O1` (stereo not given in full), for which the z-score was -0.854 in assay [1]; -0.635 (inactive) in assay [2]; -1.03 (inactive) in assay [3]; 0.826 (inactive) in [5]; -0.471 (inactive) in assay [6]; -0.726 (inactive) in assay [7]. Further, the z-score is -0.867 (inactive) in [8] and 0.0886 in assay [9]. For the same compound, the figures for the composite z-score in [4] and in [10] were -0.509 (inactive) and 0.0728, respectively.
As for `CCCCC(=C=CC[C@@H](O)c1ccc(CO)o1)CCO`, the z-score in [1] is 1.15; in [2], -0.205 (inactive); in [3], -0.438 (inactive); in assay [5] it was 0.838 (inactive); in [6], 0.175 (inactive); in assay [7], 1.54 (inactive). In addition, the values for the z-score in [8] and in [9] were 1.12 (inactive) and 1.22, respectively. Besides, the composite z-score in assay [4] is -0.594 (inactive); in assay [10] it was 0.128.
`NCCCCCCNC(=O)[C@H]1C[C@H]2C(=O)N[C@@H](Cc3ccccc3)C(=O)N2[C@H]1c1cccc(OCCO)c1`: the z-score in assay [1] was -2.77; in assay [2], -0.669 (inactive); in assay [3], 1.51 (inactive); in [5], -0.627 (inactive); in assay [6], 0.262 (inactive); in assay [7], 0.968 (inactive). Moreover, the values for the z-score in assay [8] and in [9] were 0.846 (inactive) and 1.06, respectively. In addition, the values for the composite z-score in assay [4] and in assay [10] were 1.18 (inactive) and 0.081, respectively.
With `COC(=O)C(CC#Cc1ccc2c(c1)[C@]1(C(=O)N2)[C@H](c2ccc(O)cc2)N2[C@H](c3ccccc3)[C@H](c3ccccc3)OC(=O)[C@H]2[C@@H]1C(=O)N1CCN(c2ncccn2)CC1)C(=O)OC`, the z-score in [1] was -0.0862; in [2], 0.238 (inactive); in [3], -1.02 (inactive); in assay [5], 0.847 (inactive); in assay [6] it was 0.849 (inactive); in assay [7] it was 0.551 (inactive). Besides, the results for the z-score in [8] and in assay [9] were 0.769 (inactive) and -3.92, respectively. The composite z-score is 0.0817 (inactive) in assay [4] and -0.0668 in assay [10].
Regarding `Cc1ccc(S(=O)(=O)N2C[C@@H](C(=O)O)[C@H](Sc3ccccc3)C[C@H]2c2ccccc2)cc1`, the z-score in [1] is -0.199; in assay [2], -0.638 (inactive); in assay [3] it was -0.26 (inactive); in assay [5], 0.409 (inactive); in assay [6], -0.339 (inactive); in assay [7], -0.529 (inactive). Also, the z-score was -1.55 (inactive) in assay [8] and -0.911 in [9]. Also, the composite z-score in [4] is -1.43 (inactive); in [10] it was -0.303.
`COC(=O)C[C@H]1O[C@@H](CCc2ccccc2)[C@@H](C)[C@@H]1[Si](C)(C)c1ccc(OC)cc1`: the z-score is 0.294 in assay [1]; -0.938 (inactive) in assay [2]; -0.229 (inactive) in assay [3]; -0.529 (inactive) in assay [5]; 0.725 (inactive) in [6]; -0.0089 (inactive) in assay [7]. The z-score is -1.12 (inactive) in [8] and -0.206 in [9]. The figures for the composite z-score in assay [4] and in assay [10] were 0.656 (inactive) and 0.152, respectively.
Turning to `COc1ccc([C@H]2C[C@H]3C(I)=C[C@@H]2C(=O)[C@]32CO2)cc1`, the z-score in assay [1] was 0.91; in assay [2], -9.78 (active); in [3], -0.306 (inactive); in [5], 0.167 (inactive); in assay [6] it was -1.14 (inactive); in assay [7], 1.73 (inactive). In addition, the z-score in [8] was 0.344 (inactive); in assay [9] it was 0.867. Moreover, the composite z-score in assay [4] was -0.174 (inactive); in assay [10] it was 0.288.
`COCC(=C=CC[C@H](O)c1cccc(OCCO)c1)C[C@H](O)c1cc(Cl)cc(Cl)c1O`: the z-score in [1] was 1.13; in assay [2], -2.5 (inactive); in assay [3], 0.685 (inactive); in assay [5], 0.625 (inactive); in assay [6], 0.337 (inactive); in assay [7], 0.679 (inactive). For the same compound, the z-score is 0.477 (inactive) in assay [8] and 0.159 in assay [9]. Moreover, the composite z-score in assay [4] is -0.492 (inactive); in assay [10], -0.0669.
Take `CN1C(=O)C2C=CC(C(O)c3c(F)cccc3Cl)N(NC(=O)OC(C)(C)C)C2C1=O` (stereo not given): the z-score in assay [1] is -0.417; in [2], 0.357 (inactive); in [3] it was -0.414 (inactive); in [5] it was 0.791 (inactive); in [6] it was 0.0301 (inactive); in assay [7], -0.775 (inactive). Further, the z-score in [8] is -0.181 (inactive); in assay [9], -0.301. The composite z-score in [4] was 0.17 (inactive); in assay [10] it was 0.0951.
